The list is not random: actives were taken first. Their share in the collection is about 3.7%.
HttQ103 aggreg – qHTS Multiplex Assay to Identify Dual Action Probes in a Cell Model of Huntington: Aggregate Formation (GFP) | PC12 HttQ103-GFP aggregates, Acumen cytometry, 40 h | Potency, µM (series often up to 46.1 µM), actives largely listed as inhibitors | 220,000 compounds, 1.1% hits | AID 1688, 2009; also: nearly all actives have a fitted effect of over 60% in size
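Aggregate formation scored by laser-scanning cytometer (488 excitation, 500–530 emission) in lysed PC12 cells expressing Q103-GFP after 100 nM tebufenozide induction; library tested in dose series, with ATPLite reagent added in the multiplex.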
HTT ATP protect – qHTS Multiplex Assay to Identify Dual Action Probes in a Cell Model of Huntington: Cytoprotection (ATP) | PC12 HTT-Q103 induced, cytoprotection, ATP luminescence, 40 h | Potency, µM (titrated, usually from 56.4 µM), hits mostly activators | 230,000 compounds, 0.14% hits; also: nearly all actives have a fitted effect of over 45% in size
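Readout: ATPlite luminescence (ATP level). Model: stable PC12, inducible Htt exon1 Q103-GFP. Inducer: tebufenozide, 100 nM final. Compounds: dose series. No G418 in medium.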
Tau ThT inhib – qHTS for Inhibitors of Tau Fibril Formation, Thioflavin T Binding. Potency, µM (series often up to 57.4 µM), hits mostly inhibitors. AID 1460, 2008. 270,000 compounds, 2.1% hits. Microtubule-associated protein tau (Homo sapiens), P10636. recombinant tau K18 P301L, heparin-induced fibrillization, ThT fluorescence; also: nearly all actives have a fitted effect of over 55% in size
Target sequence (P10636 561-689 P618L limits assumed): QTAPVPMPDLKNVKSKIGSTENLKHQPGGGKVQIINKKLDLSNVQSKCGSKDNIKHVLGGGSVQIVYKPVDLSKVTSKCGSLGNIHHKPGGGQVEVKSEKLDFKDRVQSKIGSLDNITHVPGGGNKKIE
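Heparin-induced fibrillization of the P301L-mutant K18 repeat-domain fragment of human tau was followed by ThT binding in quantitative high-throughput format.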
Tau fibril FP – qHTS for Inhibitors of Tau Fibril Formation, Fluorescence Polarization; Microtubule-associated protein tau (Homo sapiens), P10636; K18 P301L tau heparin fibrillization, Alexa594 FP, 6 h; Potency, µM (top dose mostly 57.7 µM), usual class: inhibitors; 280,000 compounds, 0.39% hits; AID 1468, 2008; also: nearly all actives have a fitted effect of over 55% in size
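Steps: dispense K18 P301L tau (15 uM plus 0.24 uM Alexa 594 tracer, final) in pH 7 sodium acetate; add compound; add heparin (20 uM final); incubate 6 hr, 37 C; add ThT (30 uM final); after 1 hr ambient, read FP.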
Tau fluor cs – Counterscreen qHTS for Inhibitors of Tau Fibril Formation, Fluorescence Polarization; tau K18 P301L (four-repeat tau fragment) Alexa594 fluorescence, heparin fibrillization; Potency, µM (doses to about 57.7 µM); 280,000 compounds, 0.93% hits; also: nearly all actives have a fitted effect of over 55% in size
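Human K18 P301L tau (15 uM unlabeled plus 0.24 uM Alexa 594-labeled, final) in 100 mM sodium acetate pH 7 was mixed with compound and 20 uM heparin and incubated 6 hr at 37 C.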
Of the large screens only hits and unclear results are named; the others gave an inactive call; [ ] = another dose, or the depositor's remark. Calls follow the shape of the dose curve; as a rule, active = well fitted curve in the direction sought with a large enough effect; inconclusive = small, poorly fitted or top-dose-only effect, or another doubt; inactive = no such curve, though single readings can be large; an effect the other way counts as inactive or inconclusive.

CCc1sc(Nc2ccc(C)cc2Br)nc1-c1cc2cccc(OC)c2oc1=O	none (no result: HttQ103 aggreg, HTT ATP protect)
COc1ccccc1NC(=O)CSc1nnc(N)s1	none (no result: HttQ103 aggreg, HTT ATP protect)
COc1cc(/C=C2\SC(=Nc3ccccc3)N(CCc3c[nH]c4ccccc34)C2=O)ccc1OC(C)C(=O)O (stereo unspecified)	HttQ103 aggreg inconclusive, Tau ThT inhib inconclusive, Tau fluor cs inconclusive (no result: HTT ATP protect)
CCN(CC)c1ccc2cc(-c3nc4ccccc4[nH]3)c(=O)oc2c1	HttQ103 aggreg 0.32µM, Tau ThT inhib inconclusive
O=C1/C(=C/c2ccc(N3CCOCC3)o2)SC(=Nc2ccccc2)N1CCc1c[nH]c2ccccc12	HttQ103 aggreg inconclusive, Tau ThT inhib 14µM, Tau fibril FP inconclusive, Tau fluor cs inconclusive
CCN(CC)C(=O)c1cc([N+](=O)[O-])cc2c1-c1ccc([N+](=O)[O-])cc1C2=C(C#N)C#N	Tau ThT inhib 32µM, Tau fibril FP inconclusive, Tau fluor cs inconclusive
CCN(CC)c1ccc2cc(-c3nc4ccccc4n3C)c(=O)oc2c1	HttQ103 aggreg inconclusive, Tau ThT inhib inconclusive
O=C1/C(=C\c2cccs2)N=C(c2cccs2)N1Nc1ccccc1	Tau ThT inhib 10µM, Tau fluor cs inconclusive
CCCCC12CN3CC(C)(CN(C1)C3c1ccc(OCc3ccccc3)cc1)C2=O (stereo unspecified)	none (no result: HttQ103 aggreg, HTT ATP protect)
COC(=O)c1ccc(NC(=O)NC(C)c2c(-n3cccc3)sc(C)c2C)cc1 (stereo unspecified)	Tau fibril FP 18µM, Tau fluor cs inconclusive (no result: HttQ103 aggreg, HTT ATP protect)
Cc1ccc(Nc2nnc(-c3ccc(C)c(S(=O)(=O)N4CCOCC4)c3)c3ccccc23)c(C)c1	Tau ThT inhib inconclusive (no result: HttQ103 aggreg, HTT ATP protect)
COC(=O)c1ccccc1NC(=O)CSCC(=O)Nc1ccccc1OC	none
COc1ccc(C2=CC3=C(Br)C(=O)C(C)(OC(=O)c4ccco4)C(=O)C3=CO2)cc1 (stereo unspecified)	Tau ThT inhib 16µM, Tau fibril FP inconclusive, Tau fluor cs inconclusive
CCOc1cc(Br)c(C2C(C(=O)OC)=C(C)NC3=C2C(=O)c2ccccc23)cc1OCC (stereo unspecified)	Tau ThT inhib inconclusive, Tau fluor cs inconclusive (no result: HttQ103 aggreg, HTT ATP protect)
CCCCCS(=O)(=O)CCCCCCCCCCn1c(-c2ccc(O)cc2)c(C)c2cc(O)ccc21	Tau ThT inhib inconclusive, Tau fibril FP inconclusive, Tau fluor cs 7.9µM[quencher] (no result: HttQ103 aggreg)
Nc1nc(N)c(S(=O)(=O)c2ccccc2)c(Nc2ccccc2)n1	Tau fibril FP inconclusive (no result: HttQ103 aggreg, HTT ATP protect)
CC1=C(C(=O)c2ccccc2)C(c2ccc(O)cc2)NC(=S)N1 (stereo unspecified)	none
CN(C)c1ncc2nc(-c3ccccc3)c(=O)n(-c3ccccc3)c2n1	none (no result: HttQ103 aggreg, Tau ThT inhib, Tau fibril FP, Tau fluor cs)
CCN(CC)c1ccc(N=Nc2ncn[nH]2)cc1	Tau ThT inhib 12.6µM
[N-]=[N+]=Nc1ccc(C(=O)CSC[C@@H](NC(=O)CC[C@@H](N)C(=O)O)C(=O)NCC(=O)O)cc1	none (no result: HttQ103 aggreg, Tau ThT inhib, Tau fibril FP, Tau fluor cs)
O=S(=O)(Nc1cccc2ncccc12)c1cccs1	HttQ103 aggreg 12.6µM
CC1=C(C#N)c2nc(N)c(C#N)c(C)c2/C1=C\c1ccc(OCC(=O)O)c(Cl)c1	Tau ThT inhib 16µM, Tau fibril FP inconclusive, Tau fluor cs inconclusive
O=C(N/N=C/c1ccc(F)cc1)c1c(O)c2ccccc2[nH]c1=O	HttQ103 aggreg 3.5µM
N#Cc1cc(NC(=O)c2ccc(F)cc2)c(=O)n2c1[nH]c1ccccc12	HttQ103 aggreg 14µM, Tau ThT inhib inconclusive
CCN(CC)c1ccc(N=Nc2nn(C)c(C)c2[N+](=O)[O-])cc1	Tau ThT inhib 16µM, Tau fluor cs inconclusive
Cc1ccc(S(=O)(=O)/C=C\C#N)cc1	Tau ThT inhib inconclusive, Tau fibril FP inconclusive (no result: HttQ103 aggreg)
CC(=O)c1cc2c(cc1NS(=O)(=O)c1ccccc1)OCO2	none
CCOc1cc(C2C(C(=O)OC)=C(C)NC3=C2C(=O)c2ccccc23)cc(Br)c1OCC (stereo unspecified)	Tau ThT inhib inconclusive, Tau fibril FP inconclusive, Tau fluor cs 4µM[quencher] (no result: HttQ103 aggreg, HTT ATP protect)
O=C(O)c1ccccc1-c1c2ccc(=O)cc-2oc2cc(O)ccc12	HttQ103 aggreg 0.0316µM, Tau ThT inhib inconclusive
Cc1nc2c(Br)cc(Br)cc2cc1O	HttQ103 aggreg 11µM
CC(Nc1cc(N2CCN(C(=O)C(C)(C)C)CC2)ccc1[N+](=O)[O-])c1ccccc1 (stereo unspecified)	HttQ103 aggreg inconclusive, Tau ThT inhib inconclusive
Cc1ccc(C(=O)C(NC(=O)c2ccco2)Nc2sc3c(c2C(N)=O)CCCC3)cc1 (stereo unspecified)	Tau ThT inhib 28µM, Tau fluor cs inconclusive
COC(=O)c1ccc(Cl)cc1NC(=O)N1CCCn2nc(C)cc21	none (no result: HttQ103 aggreg, HTT ATP protect)
COc1ccc(-n2c(=O)cc(N3CCc4ccccc43)[nH]c2=O)cc1	none

Bioassay records as filed in PubChem BioAssay.
